ALOX12 inh: inhibitors of human 12S-lipoxygenase ALOX12; AID 1671190; Potency, µM (doses to about 108 µM), without a hit: at the highest dose activity change, negative = inhibition, actives largely listed as inhibitors; P18054; purified 12hLO, xylenol orange hydroperoxide absorbance; hit rate 1.1% among 580,000
Target sequence (P18054 whole entry, looked up): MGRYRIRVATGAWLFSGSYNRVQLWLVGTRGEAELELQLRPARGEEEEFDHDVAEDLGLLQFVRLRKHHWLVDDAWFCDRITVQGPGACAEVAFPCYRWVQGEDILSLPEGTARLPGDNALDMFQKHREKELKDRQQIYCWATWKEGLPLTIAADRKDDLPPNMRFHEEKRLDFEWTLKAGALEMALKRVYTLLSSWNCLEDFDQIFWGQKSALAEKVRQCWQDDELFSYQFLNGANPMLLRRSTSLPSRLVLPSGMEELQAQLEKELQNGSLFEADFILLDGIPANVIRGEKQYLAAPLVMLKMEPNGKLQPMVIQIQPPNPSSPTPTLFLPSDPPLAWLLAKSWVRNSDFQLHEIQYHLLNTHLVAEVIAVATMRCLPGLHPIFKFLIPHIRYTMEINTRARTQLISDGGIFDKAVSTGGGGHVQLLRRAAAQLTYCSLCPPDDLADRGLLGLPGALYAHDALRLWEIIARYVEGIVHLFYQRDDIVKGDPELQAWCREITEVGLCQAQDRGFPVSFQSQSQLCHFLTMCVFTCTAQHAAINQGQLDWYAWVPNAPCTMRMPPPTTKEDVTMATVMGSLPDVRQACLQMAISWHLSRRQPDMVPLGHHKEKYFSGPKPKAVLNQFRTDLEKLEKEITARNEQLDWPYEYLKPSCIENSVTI
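Purified human 12hLO (150 nM final) in 25 mM Hepes, 0.01% Triton X-100, pH 7.0 was preincubated 15 min at room temperature with compound. Then 40 uM arachidonic acid was added, 30 min. Hydroperoxide was read by Fe-XO absorbance ratio 573/405 nm.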
TDP1 cell noCPT: qHTS for Inhibitors of human tyrosyl-DNA phosphodiesterase 1 (TDP1): qHTS in cells in absence of CPT. AID 686978, 2013. hit rate 15% among 420,000. Potency, µM (series often up to 46.2 µM), for inactives: top-dose activity change, negative = growth inhibition, hits mostly inhibitors. DT40 Tdp1-/- hTDP1 cells, no CPT, ATP luminescence, 48 h; further: nearly all actives have a fitted effect of over 55% in size
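Stably hTDP1-transfected Tdp1-null chicken DT40 cells were treated with library compounds minus camptothecin and grown for at least 48 hr at 37 °C, after which cellular ATP was quantified by luminescence.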
TDP1 cell CPT: growth inhibition of DT40 Tdp1-/-;hTDP1 cells with camptothecin (screen for TDP1 inhibitors) | chicken DT40 Tdp1-/-;hTDP1 cells + 20 nM CPT, ATP luminescence, 48 h | Potency, µM (titrated, usually from 46.2 µM), inactives show at the highest dose activity change, negative = growth inhibition, usual class: inhibitors | hit rate 12% among 420,000 | AID 686979; further: nearly all actives have a fitted effect of over 55% in size
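Cell growth measured by CellTiter-Glo luminescence after a minimum 48 h, 37 C compound exposure with 20 nM CPT in Tdp1-knockout DT40 cells stably expressing hTDP1, seeded 400/well; qHTS titration format.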
RORgamma inh: blocks mouse ROR gamma transcriptional activity. Drosophila S2 Gal4-RORgamma UAS-luciferase reporter, 20 h. hit rate 5.4% among 310,000. P51450. Potency, µM (highest dose often 53.6 µM), without a hit: at the top dose activity change, negative = inhibition, usual class: inhibitors; further: nearly all actives have a fitted effect of over 60% in size
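Drosophila S2 cells stably expressing Gal4-DBD/mouse RORγ fusion under metallothionein promoter plus UAS-luciferase; compound 1 h, then 700 uM CuSO4 induction for 20 h at ambient temperature; inhibition read as reduced luminescence.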
ELG1 DNA repair: ELG1-dependent DNA repair inhibition | AID 504467 | HEK293T ELG1-luciferase reporter, luminescence, 16 h; DNA damage induced by 5-fluorouridine | Potency, µM (top dose mostly 46.1 µM), without a hit: at the highest dose activity change, negative = inhibition, actives largely listed as inhibitors | hit rate 2.3% among 330,000; further: nearly all actives have a fitted effect of over 55% in size
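In this reporter screen, reduction of luminescence relative to DMSO vehicle indicated activity. Compounds and 5-fluorouridine were added together to 2,000 cells per well, incubated for 16 hr at 37 °C, then developed with ONE-Glo.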
VP16 counter: inhibits Gal4-VP16 luciferase reporter, ROR gamma counter-screen; Drosophila S2 Gal4-VP16 UAS-luciferase, luminescence, 20 h; Potency, µM (top dose mostly 53.6 µM), for the others: at the highest dose activity, negative = inhibition, actives largely listed as inhibitors; hit rate 3.5% among 310,000; AID 2546;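 further: Gal4-VP16 expression switched on by copper sulfate through the metallothionein promoter; nearly all actives have a fitted effect of over 50% in size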
* = called active by the depositor; ? = inconclusive; / = not tested or not shown; [ ] = another dose, or the depositor's remark. This is a sample that favours compounds with a hit; in the whole collection about 15% have one here. The call rests on the fitted dose curve; in most records, active means well fitted curve in the direction sought with a large enough effect; inconclusive means small, poorly fitted or top-dose-only effect, or another doubt; inactive means no such curve, though single readings can be large; an effect the other way counts as inactive or inconclusive. On the % scale 0 is the no-effect control and ±100 the full control effect; potency means the concentration at half of the fitted maximal effect.

SMILES	ALOX12 inh	TDP1 cell noCPT	TDP1 cell CPT	RORgamma inh	ELG1 DNA repair	VP16 counter
CCOC(=O)C1=C(C)OC(=Cc2ccccc2)C1=O	-24%	0.0092µM*	-106%	/	/	/
NC(=O)CSc1ccc(S(=O)(=O)N2CCCCC2)cn1	?	1%	-10%	/	?	/
COc1cc2c(cc1OC)C(c1ccc(F)cc1)N(c1cccc(C#N)c1)C(=O)C2 (configuration not stated)	-18%	?	15µM*	/	/	/
COCc1cc(C)n(CC(=O)Nc2cc(C)c(C)cc2Br)c(=O)c1C#N	-2%	/	/	/	/	/
CCn1nc(-c2ccc(C)c(S(=O)(=O)NCc3ccccc3C)c2)c2c(c1=O)CCCC2	4%	/	/	/	/	/
COc1ccc(NC(=O)C2(C)Cc3c(-c4ccc5c(c4)OCO5)ccnc3O2)cn1 (configuration not stated)	-1%	2.6µM*	3.3µM*	/	/	/
COC(=O)c1ccccc1NC(=S)NC(NC(=O)c1ccco1)C(Cl)(Cl)Cl (configuration not stated)	?	-21%	0%	7.9µM*	-1%	-89%
O=C(CCNC(=O)c1ccc(Cl)cc1)Nc1cccc(S(=O)(=O)N2CCCCCC2)c1	?	-22%	?	/	-16%	/
CCC(C)(C)C1CCc2c(sc(N)c2C(N)=O)C1 (configuration not stated)	?	21µM*	21µM*	?	-20%	?
N#CC1=C2SCC(O)(c3ccccc3)N2C(=O)CC1c1ccccc1 (configuration not stated)	-11%	1.6µM*	1.3µM*	10%[10 µM]	-6%	0%
COC(=O)c1ccccc1NC(=S)NC(=O)C1CC1	-16%	-14%	?	13µM*	16%	-20%
C=CCNc1nc(N)c(C(=O)c2ccc(Cl)cc2)s1	-66%	/	/	/	/	/
Cc1nc(SCc2nc3ccccc3[nH]2)c2oc3ccccc3c2n1	0%	?	21µM*	14µM*	18µM*	?
COc1cc(OC)c(C(=O)OCC(=O)Nc2ccccc2C(C)=O)cc1OC	33%	/	/	/	/	/
Cc1cccc(Nc2nnc(-c3cc4ccc(O)cc4oc3=O)s2)c1	-12%	/	/	/	/	/
Cc1oc(-c2ccccc2F)nc1CSCC(=O)NCCc1ccccc1	-3%	18µM*	13µM*	/	/	/
O=C(NC1CCCc2ccccc21)c1cnn2c1NC(=C1CC1)C=C2C(F)F (configuration not stated)	/	20µM*	11µM*	/	/	/
COc1ccccc1CN(C)CC(=O)NC1CCCc2ccccc21 (configuration not stated)	4%	?	15µM*	-5%	-25%	-9%
O=C(/C=C/c1ccc([N+](=O)[O-])cc1)c1ccccc(=O)c1O	?	3.3µM*	2.6µM*	/	/	/
Cc1cc(C)c(S(=O)(=O)N2CCCC2c2nc3ccccc3[nH]2)c(C)c1 (configuration not stated)	13%	/	/	/	/	/
Nc1nonc1-c1nc2ccccc2n1CC(=O)Nc1cccc(Cl)c1Cl	-7%	5.8µM*	5.2µM*	/	/	/
Cc1cc(Nc2cccc(C(F)(F)F)c2)nc2ccc(NC(=O)c3ccc(N(C)C)cc3)cc12	-11%	4.6µM*	5.2µM*	/	/	/
N#Cc1ccccc1OCC(=O)NNC(=O)C1COc2ccccc2O1 (configuration not stated)	15%	/	/	/	/	/
CCc1ccccc1NC(=O)CSc1nnc2ccc3ccccc3n12	0%	?	?	/	/	/
Cn1c(C(C#N)C(=O)Cc2cccc3ccccc23)nc2ccccc21 (configuration not stated)	6%	?	?	0.79µM*	-7%	?
SMILES	ALOX12 inh	TDP1 cell noCPT	TDP1 cell CPT	RORgamma inh	ELG1 DNA repair	VP16 counter
CC1(C(=O)O)CC(C)(C(=O)O)CC(C)(C(=O)O)C1 (configuration not stated)	261%	1%	-6%	-17%	9%	-6%
COc1cc([C@H]2OC[C@H]3[C@@H]2CO[C@H]3c2ccc(O)c(OC)c2)ccc1O	-1%	-19%	6%	/	?	/
CCc1cc2c(=O)c(-c3nc4ccccc4[nH]3)coc2c(CN2CCCCC2C)c1O (configuration not stated)	-30%	10µM*	?	-24%	21µM*	2%
CC(=O)c1c(C)oc2ccc(N(C(=O)Oc3ccccc3)S(=O)(=O)c3ccccc3)cc12	-8%	10µM*	?	/	/	/
CCOC(=O)c1[nH]c(C)c(C(=O)c2cc(F)ccc2F)c1C	-11%	0.82µM*	0.82µM*	8%[0.365 µM]	29%	/
CCOC(=O)c1cc(C#N)c(C)nc1N(CC)CC	13%	-5%	15%	21%	4%	5%
